Measurements taken from ChEMBL document CHEMBL1157539, “Thousands of chemical starting points for antimalarial lead identification” (Nature, 2010).
Whole data set: some 13,000 compounds, median “IFI” near 4, cut for the highest 2% near 17. For the sample, the highest values were picked, then their nearest neighbours and some compounds at random.

Experiment: GSK_TCMDC: Inhibition Frequency Index (IFI). The number of non-kinase HTS assays where a compound showed > 50 % inhibition, expressed as a percentage of the number of such assays in which the compound was tested
Type: functional
`CCN1CCC(N(Cc2ccc(-c3ccc(C(F)(F)F)cc3)cc2)C(=O)Cn2c(CCc3cccc(F)c3F)cc(=O)c3c2CCC3)CC1` gave an IFI of 4.96%.
`c1ccc2oc(-c3cc4ccncc4cc3OC3CCNCC3)cc2c1` gave an IFI of 8.77%.
In the case of `CC(=O)N1N=C(c2ccc(Cl)cc2)Sc2c1nc(-c1ccccc1)n2C(C)=O`, the IFI is reported as 0%.
Work on `CSc1ccc2ccccc2c1CNCCCCCCNCc1c(SC)ccc2ccccc12` yielded an IFI of 12.3%.
Work on `O=C(NCC1CCC(CNCCc2ccccc2)CC1)Nc1ccc(Cl)c(Cl)c1` (stereo not given) yielded an IFI of 0.72%.
Work on `CCC(C)(C)c1ccc(S(=O)(=O)Nc2ccc(Cl)c(OCCN3CCCCC3)c2)cc1` yielded an IFI of 43.1%.
Work on `N#Cc1cccc(C(=O)Nc2cccc(-c3ccc(C(=O)Nc4cccnc4)cc3)c2)c1` yielded an IFI of 7.46%.
In the case of `O=C(NC1CCC(N2CCC(Cc3ccc(F)cc3)CC2)CC1)c1cc2ccccc2[nH]1` (stereo not given), the IFI is reported as 14.7%.
Work on `OC(CNc1ccnc(Nc2cccc(Cl)c2)n1)c1cccc(C(F)(F)F)c1` (stereo not given) yielded an IFI of 13.3%.
`FC(F)(F)c1ccccc1OCc1cc(-c2ccncc2)c(COc2ccccc2C(F)(F)F)cc1C1=CCNCC1` showed an IFI of 10.6%.
`C=CCNS(=O)(=O)c1ccc(NC(=O)C(C)Oc2ccc([N+](=O)[O-])cc2)cc1` (stereo not given) gave an IFI of 14.8%.
In the case of `Cc1c(Cl)cccc1S(=O)(=O)Nc1cccc(CCN2CCC(N3CCCCC3)CC2)c1`, the IFI is reported as 14.3%.
`CN(C)CCOc1ccc2c(=O)cc(CCc3cccc(F)c3F)n(CC(=O)N(C)Cc3ccc(-c4ccc(C(F)(F)F)cc4)cc3)c2c1` showed an IFI of 2.92%.
In the case of `COc1c(OC)c(OC)c2ccccc2c1CCNCCCCNCCc1c(OC)c(OC)c(OC)c2ccccc12`, the IFI is reported as 18.3%.
For `CCN(CC)C(C)(C)CN(Cc1ccc(-c2ccc(C(F)(F)F)cc2)cc1)C(=O)Cn1c(CCc2cccc(F)c2F)nc(=O)c2ccccc21`, the IFI was 6.94%.
`Cc1ccc(NC(=O)c2ccc(Cl)c(Cl)c2)cc1-c1ccc(C(=O)Nc2ccncc2)cc1` showed an IFI of 8.82%.
With `CN1CCC(N2CCN(Cc3cccc(-c4ccc(-c5nc6cc(C(F)(F)F)ccc6[nH]5)cc4)c3)CC2)CC1` the IFI was 9.72%.
Work on `CCCCCCN1CCCN(Cc2ccc(C(=O)Nc3ccc(Cl)cc3)cc2)CC1` yielded an IFI of 15.2%.
`CN1CCN(CCCN(Cc2cccc(-c3ccc(CNCCc4ccccc4)cc3)c2)C(=O)c2cccs2)CC1` gave an IFI of 11.3%.
`FC(F)(F)c1ccc2[nH]c(-c3cccc(-c4cccc(CN5CCN(c6ccncc6)CC5)c4)c3)nc2c1` showed an IFI of 11.5%.
`Cc1[nH]c(C)c(-c2ccc(CCc3ccc(N)cc3)cc2)c(=O)c1Cl` gave an IFI of 1.89%.
With `CCn1c(-c2nonc2N)nc2c(-c3cccc(NC(=O)Nc4cccc(C#N)c4)c3)ncc(OCCCN)c21` the IFI was 16.7%.
With `c1ccc(CNCc2cccc(-c3ccc(-c4nc5ccccc5[nH]4)s3)c2)cc1` the IFI was 3.92%.
`CN(C)c1cccc2c(S(=O)(=O)Nc3cccc(CCN4CCC(N5CCCCC5)CC4)c3)cccc12` gave an IFI of 18%.
Work on `NC(=O)COc1c(C2CCN(CCCCNC(=O)c3ccc(-c4ccc(Cl)cc4)c(O)c3)CC2)ccc2c1CCCC2` yielded an IFI of 13.8%.
Work on `COc1ccc2ccccc2c1CCCCN1CCN(CC(c2ccc(F)cc2)N2CCN(C(C)C)CC2)CC1` (stereo not given) yielded an IFI of 14.7%.
`CC(C)N1CCN(C(CN2CCN(CCCOc3cccc(F)c3)CC2)c2ccc(F)cc2)CC1` (stereo not given) gave an IFI of 6.2%.
With `CNc1ccc(CNCc2ccc(-c3ccc(-c4nc5cc(C(F)(F)F)ccc5[nH]4)cc3)cc2)cc1` the IFI was 14.1%.
`Cc1nnc2sc(-c3cccc(NC(=O)c4ccc(N5CCCCC5)c([N+](=O)[O-])c4)c3)nn12` showed an IFI of 1.47%.
`NC1=NC2(CCCCC2)N(OCCCCCCc2ccccc2)C(N)=N1` gave an IFI of 23.9%.
Work on `C[C@H]1CN(Cc2ccc(-c3cccc(CNC(=O)c4cccc(C(=O)c5ccc(Cl)c(Cl)c5)c4)c3)s2)CCN1` yielded an IFI of 16.2%.
For `CCc1ccc(CN2CCC(CNC(=O)c3cc(-c4cccc(Cl)c4)cs3)C2)cc1` (stereo not given), the IFI was 8.16%.
Compound `COc1cc(NCCCNCC2c3ccccc3Oc3ccccc32)nc2ccccc12` has an IFI of 20.8%.
Compound `CC(C)CNCc1cccc(-c2ccc(CN(CCCN3CCN(C)CC3)C(=O)/C=C/c3ccccc3)cc2)c1` has an IFI of 5.15%.
For `CCN(CC)CCCCCNc1c2ccc(Cl)cc2nc2ccc(OC)cc12`, the IFI was 8.03%.
Compound `COc1ccc(-c2ccc(NC(=O)c3cccc(Cl)c3)cc2)cc1CN1CCN(C)CC1` has an IFI of 7.84%.
With `O=c1sn(-c2csc3ccccc23)c2ccccc12` the IFI was 18.5%.
In the case of `O=C(Nc1ccc(Cl)c(C(F)(F)F)c1)Nc1ccc(Cl)c(C(F)(F)F)c1`, the IFI is reported as 12.7%.
`CN(c1ccccc1)S(=O)(=O)c1cccc(NC(=O)c2ccc(-n3ccnc3)c([N+](=O)[O-])c2)c1` gave an IFI of 17.2%.
With `O=C(c1ccc([N+](=O)[O-])o1)N1CCC(Cc2ccc(C(F)(F)F)cc2)CC1` the IFI was 9.52%.
Work on `O=S(=O)(Nc1cccc(CCN2CCC(N3CCCCC3)CC2)c1)c1cccc2ccccc12` yielded an IFI of 8.06%.
`N#Cc1ccc(CN2CCCN(Cc3cccc(NC(=O)c4ccc(-c5ccccc5)cc4)c3)CC2)cc1` showed an IFI of 8.28%.
With `Nc1ccc(-c2ccc3ccnc(N)c3c2)cc1` the IFI was 9.09%.
`Cc1ccc(NC(=O)Nc2ccc(Cl)cc2)cc1-c1ccc(C(=O)Nc2ccncc2)cc1` showed an IFI of 21.1%.
`CCOC(=O)c1cccc(NC(=O)Nc2cccc(-c3ncc(OCCCN)c4c3nc(-c3nonc3N)n4CC)c2)c1` gave an IFI of 16.5%.
`CCn1c(-c2nonc2N)nc2c(Cl)ncc(O[C@H](CCN)c3ccccc3F)c21` showed an IFI of 23.1%.
In the case of `Cc1cccc2nc(-c3ccc(-c4ccc(CN5CCCC(N)C5)cc4)s3)[nH]c12` (stereo not given), the IFI is reported as 5.56%.
Compound `Cc1cccc2nc(-c3ccc(-c4ccc(NC(=O)Nc5ccsc5)cc4)cc3)[nH]c12` has an IFI of 8%.
Work on `CCOC(=O)c1c(CNc2ccncc2)n(C)c2cc(Br)c(OC(C)=O)cc12` yielded an IFI of 0.74%.
With `O=C(Cn1c(SCc2cccc(F)c2F)cc(=O)c2ccccc21)N(CCCn1ccnc1)Cc1ccc(-c2ccc(C(F)(F)F)cc2)cc1` the IFI was 2.17%.
With `Cc1cc(Nc2ccncc2)n2nc(C)c(-c3ccc(Cl)cc3)c2n1` the IFI was 1.69%.
For `FC(F)(F)c1ccc2[nH]c(-c3ccc(-c4cccc(CNCC5CCCO5)c4)s3)nc2c1` (stereo not given), the IFI was 7.92%.
`N=C(N)Nc1nc(-c2cccc(NC(=O)NCc3ccc(OC(F)(F)F)cc3)c2)cs1` gave an IFI of 3.79%.
For `Oc1ccc(CCNc2nc(NCCCOc3ccccc3-c3ccncc3)nc(N3CCNCC3)n2)cc1`, the IFI was 1.72%.
`NC[C@H](CC1CCCCC1)NC(=O)c1ccc(-c2ccnc3[nH]ccc23)s1` gave an IFI of 22.2%.
`Clc1ccc(CNCCCCCCNCc2ccc(Cl)cc2)cc1` showed an IFI of 11.3%.
With `Cc1ccc(NC(=O)c2cnc(N3CCN(c4ccncc4)CC3)c(Cl)c2)cc1` the IFI was 11.9%.
With `COc1cccc(NC(=O)Nc2ccc(-c3oc(C(=O)NCC(c4ccccc4)N(C)C)cc3-c3ccncc3)cc2)c1` (stereo not given) the IFI was 6.85%.
Work on `N=C(Nc1cccc(Cc2ccccc2)n1)Nc1ncccn1` yielded an IFI of 17.2%.
Compound `O=C(Nc1ccc(C(F)(F)F)cc1)c1cc(Br)cnc1NCCCn1ccnc1` has an IFI of 1.67%.
Compound `CN(C)/C(=N/C(=N)NCc1ccc(Cl)c(Cl)c1)NCCCCCCN/C(=N\C(=N)NCc1ccc(Cl)c(Cl)c1)N(C)C` has an IFI of 11.8%.
`CCNc1cc(C)nc(Nc2ccc(NC(=O)c3ccccc3Cl)cc2)n1` showed an IFI of 11.3%.
Work on `O=C(/C=C/c1ccc(Cl)c(Cl)c1)NCCCCCCN1CCCN(C(=O)Nc2ccc(C(F)(F)F)cc2)CC1` yielded an IFI of 12.3%.
With `O=C(Nc1ccc(N2CCC(Nc3ccccn3)CC2)cc1)c1cnc(Cl)c(Cl)c1` the IFI was 17.4%.
`CC(CN1CCN(C)CC1)C(=O)Nc1ccc(-c2cccc(-c3nc4cc(F)ccc4[nH]3)c2)cc1` (stereo not given) showed an IFI of 2.78%.
Work on `Cc1cc(NC2CCN(Cc3ccccc3)CC2)nc(NCCCCc2ccccc2)n1` yielded an IFI of 10.6%.
For `CO/C(=C\C=C\c1cc2cc(Cl)c(Cl)cc2[nH]1)C(=O)NCCCCN1CCN(c2ccccc2OC)CC1`, the IFI was 19.1%.
`CN(Cc1cccc(F)c1)C1CCN(c2cc(NC(=O)c3cccc(F)c3)ccn2)CC1` gave an IFI of 0%.
`CCN(CCNS(C)(=O)=O)c1ccc(N)c(C)c1` gave an IFI of 7.32%.
`CCC(C)Oc1ccc(CCCON2C(N)=NC(N)=NC2(C)C)cc1` (stereo not given) gave an IFI of 5.76%.
For `CCOc1cc(N)c2nc3ccc([N+](=O)[O-])cc3cc2c1`, the IFI was 6.47%.
`CC(C)COc1ccc(Cl)cc1Cc1ccc(-c2nc3ccc(Br)cc3[nH]2)o1` showed an IFI of 19.8%.
In the case of `O=C(CCC1CCCCC1)NCCNc1cccc2ccccc12`, the IFI is reported as 1.47%.
`CC(C)COc1ccc(Cl)cc1Cc1ccc(-c2nc3ccc(Cl)cc3[nH]2)o1` gave an IFI of 19.1%.
Compound `CC1(CCc2ccccc2)N=C(Nc2ccc(Cl)cc2)N=C(N)C1c1ccc(Cl)c(Cl)c1` (stereo not given) has an IFI of 26.6%.
Compound `FC(F)(F)COc1ccc(CCNCCCCNCCc2ccc(OCC(F)(F)F)c3ccccc23)c2ccccc12` has an IFI of 20.3%.
`CC1CCN(Cc2cccc(C(=O)NCc3ccc(F)c(-c4cccc(CN5CCN[C@@H](C)C5)c4)c3)c2)CC1` gave an IFI of 5.04%.
Work on `O=C(Nc1ccc2c(c1)CCNCC2)c1ccc(-c2ccc(Cl)cc2)cc1` yielded an IFI of 9.66%.
`CN1CCN(CC2(Nc3nccc(NCc4ccc(Cl)cc4Cl)n3)CCCCC2)CC1` showed an IFI of 35.7%.
With `Cc1cc(=O)[nH]c(-n2nc(C)cc2NC(=O)CC(c2ccccc2)c2ccccc2)n1` the IFI was 10.4%.
`Cc1[nH]c(C)c(-c2ccc(-c3ccc(Cl)cc3)cc2)c(=O)c1Cl` showed an IFI of 0.76%.
In the case of `COc1cc2nc(NCc3nc4ccccc4[nH]3)nc(N)c2cc1OC`, the IFI is reported as 0%.
With `COc1ccc(CCNCCCCCCNCCc2ccccc2Cl)cc1OC` the IFI was 2.88%.
Compound `CCCCOC(=O)c1ccc(NC(=O)Nc2ccc(Cn3ncc(N4CCCNCC4)c(Cl)c3=O)cc2)cc1` has an IFI of 5.97%.
`O=C1c2cc(I)ccc2SC1c1ccccc1` (stereo not given) showed an IFI of 1.43%.
`CCOC(=O)C(NC(=O)c1ccc([N+](=O)[O-])o1)C(C)C` (stereo not given) gave an IFI of 1.41%.
`COc1cc(C(=O)Nc2ccc(-c3nc4ccccc4[nH]3)cc2)cc(OC)c1OC` gave an IFI of 1.4%.
`COc1ccc2ccccc2c1C=NN=c1cc(C)[nH]c2c(C)cccc12` gave an IFI of 1.48%.
Compound `CC(C)(C)c1ccc(NC(=O)c2ccc(CN3CCCN(Cc4cccc(Cl)c4)CC3)cc2)cc1` has an IFI of 17.2%.
Work on `CC(C)Cc1cn(-c2nc(-c3nc4ccccc4[nH]3)cs2)c2ccncc12` yielded an IFI of 4.94%.
For `CCn1c(-c2nonc2N)nc2c(-c3cccc(NC(=O)Nc4ccccc4Cl)c3)ncc(OCCCN)c21`, the IFI was 18.2%.
`Nc1nc2c(ncn2COC(COCc2ccccc2)COCc2ccccc2)c(=O)[nH]1.Nc1nc2ncn(COC(COCc3ccccc3)COCc3ccccc3)c2c(=O)[nH]1` showed an IFI of 0%.
`O=C(NCCc1cccc(Cl)c1Cl)c1ccc(N2CCN(c3ccncc3)CC2)nc1` gave an IFI of 10.4%.
Work on `Cc1noc(C)c1-c1ccc2c(Nc3ccc([N+](=O)[O-])cc3)c(C(N)=O)cnc2c1` yielded an IFI of 1.63%.
With `CS(=O)(=O)NCCCNCc1ccc(-c2ccc(-c3nc4cc(C(F)(F)F)ccc4[nH]3)cc2)cc1` the IFI was 5.94%.
